From PubChem BioAssay (NCI) come the findings set out here.

The structures appear in SMILES notation. About 83,000 compounds went through this panel and 20% of them were active in at least one assay; those are over-represented in the sample as a whole.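 Step 1: grow cells in 96-well plates. Step 2: add test compound at a single concentration. Step 3: incubate 48 h. Step 4: record percent growth.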 Values without a mark were called inactive. The source made the active and inactive calls. Rule for the calls: active = growth percent below 10; inactive = the rest.

The first experiment relates to HS 578T breast. The experiment can be described thus: NCI-60 one-dose screen, 48 h (100 = growth as untreated, 0 = no growth, -100 = all killed). Conditions: 10 µM unless noted.
For `CC(C)CCN(CCCNc1c2c(nc3ccccc13)CCCC2)CCC(C)C`, the growth is 87.6%. Same read-out and setting: the result for `COc1cc(/C=C/C(=O)c2ccccc2O)ccc1OCCCOc1cc2c(cc1OC)C(=O)N1CCC[C@H]1C=N2` reads 37.8%; that for `O=C1NC(Cc2c[nH]c3ccccc23)C(=O)N1Cc1ccc(Cl)cc1` (stereo not drawn), 108%; that for `COc1ccc(C2CC(c3cccs3)=NN2c2ccc(S(=O)(=O)NC(=O)NCc3cccc(OC)c3)cc2)cc1` (stereo not drawn), 97.5%.

With `CCOC(=O)C1=C(CSC(=S)N(C2CCCCC2)C2CCCCC2)N(C)C(=O)NC1c1ccccc1` (stereo not drawn), the growth is 80.7%.

With `COc1cccc2nc(Nc3ccc(NC(=O)c4ccc5ncccc5c4)cc3)ccc12`, the growth is 66.7%. Same read-out and setting: the result for `Cc1cc(NC(=O)COC(=O)c2sc3cc(F)ccc3c2Cl)no1` reads 123%; that for `CC/C=C\C[C@H](O)C/C=C1/C(=O)C(Cl)=C[C@@H]1C/C=C\CCCC(=O)O`, 75.9%; that for `O=Nc1c(-c2c(O)[nH]c3ccc([N+](=O)[O-])cc23)[nH]c2ccc(O)cc12`, 1.21% (active). On the same count and under the same terms, the result for `O=C(Nc1ccc(F)cc1)c1cc([N+](=O)[O-])ccc1O` reads 64%. On the same count and under the same terms, the result for `Cc1ccc(S(=O)(=O)OCC(=O)Nc2ccc(C(=O)O)c(O)c2)cc1` reads 118%; that for `Cc1cc(C)c(NC(=O)c2sc3nc4c(cc3c2N)CN(Cc2ccccc2)CC4)c(C)c1`, 21%. `COc1ccc(-c2nnc(COc3ccc(NS(=O)(=O)c4ccc(OC)cc4)cc3F)o2)cc1`: the growth is 88.2%. The same measure, in the same setting: with `Cc1ccc2nc(-c3c(CCCO)noc3N)[nH]c(=O)c2c1` the figure was 104%; with `O=[N+]([O-])c1ccc(S(=O)(=O)N2CCN(c3ccnc4cc(Cl)ccc34)CC2)c([N+](=O)[O-])c1`, 89.1%; with `CCN(Cc1ccc(CN(CC)C(=O)C(Cl)(Cl)Cl)cc1)C(=O)C(Cl)(Cl)Cl`, 89.7%. Same read-out and setting: the result for `COc1ccc(Cn2cc(COc3cc(/C=C/C(=O)c4cc(OC)c(OC)c(OC)c4)ccc3OC)nn2)cc1` reads 83.3%; that for `N#CC1=C(N)n2nc(-c3ccncc3)nc2NC1c1cccc2ccccc12` (stereo not drawn), 80.5%; that for `COc1ccc(/C=C/C(=O)c2ccc(B(O)O)cc2)cc1O`, 70.7%. For `Nc1nc(-c2ccccc2)cs1`, the growth is 104%.

For `NS(=O)(=O)c1ccc(NCC(=O)Nc2ccc(-c3nc4ccccc4s3)cc2)cc1`, the growth was 98.3%. On the same count and under the same terms, the result for `COc1cc(Br)c(OC)cc1Br` reads 94.1%; that for `COc1cc(NS(C)(=O)=O)ccc1Nc1c2ccc([N+](=O)[O-])cc2nc2c(C)cccc12`, 58.4%; that for `O=C(Nc1ccc(I)cc1)c1cccc([N+](=O)[O-])c1O`, 42.6%.

Another experiment relates to NCI/ADR-RES ovarian. The description is as above. Conditions: 10 µM unless noted.
For the compound `CCSc1nnc(Nc2ccc(C(C)C)cc2)s1`, the growth is 87.6%. On the same count and under the same terms, with `O=C(Cc1c(F)cccc1Cl)Nc1ccc(S(=O)(=O)Nc2ncccn2)cc1` the figure was 108%; with `CC1(C)OC2COC3(C(=O)O)OC(C)(C)OC3C2O1` (stereo not drawn), 101%. On the same count and under the same terms, the result for `COc1cc(-n2nc(C(=O)Nc3ccc(C(=O)O)cc3)nc2-c2ccccc2)cc(OC)c1OC` reads 89.1%; that for `CN1CCN(CCCOc2ccc3nc(Nc4ccc(C(F)(F)F)c(Cl)c4)ccc3c2)CC1`, 20.4%. On the same count and under the same terms, the result for `COc1ccc(S(=O)(=O)NCCNc2nccc(-c3c(-c4ccccc4)nc4sccn34)n2)cc1` reads 17.1%; that for `O=c1[nH]c(-c2cn(-c3ccc(Cl)cc3)nn2)nc2ccccc12`, 63.9%.

Consider `COc1ccc(S(=O)(=O)Nc2cc(/C=C\c3cc(OC)c(OC)c(OC)c3)cc(OC)c2OC)cc1OC`, for which the growth was 12.6%.

On to `COc1ccc(-c2nc3sccn3c2-c2ccnc(NCCNS(=O)(=O)c3ccc(C(F)(F)F)cc3)n2)cc1`, for which the growth is 9.11% (active). As for `CCN(CC)CCSc1c2ccc(Cl)cc2nc2ccc(OC)cc12`, the growth was 105%. Same read-out and setting: with `COc1ncc(-c2ccc3ncnc(Nc4cccc(Cl)c4)c3c2)cc1NS(=O)(=O)CCN1CCOCC1` the figure was 30.1%; with `O=c1[nH]c(CN2CCN(c3ccccc3F)CC2)nc2sc3c(c12)CCC3`, 111%. Consider `O=C(Nc1cccc(Cl)c1)c1cc([N+](=O)[O-])ccc1O`, for which the growth was 56%. The same measure, in the same setting: the result for `Cc1cc(N/C=c2\sc3ncnn3c2=O)no1` reads 99.1%; that for `c1ccc2c(c1)Oc1ccccc1C2C1c2ccccc2Oc2ccccc21`, 95.3%; that for `CC(C)CCN(CCCNc1c2c(nc3ccccc13)CCCC2)CCC(C)C`, 87.8%.

`COc1cc(/C=C/C(=O)c2ccccc2O)ccc1OCCCOc1cc2c(cc1OC)C(=O)N1CCC[C@H]1C=N2`: the growth is 19.3%. Same read-out and setting: the result for `O=C1NC(Cc2c[nH]c3ccccc23)C(=O)N1Cc1ccc(Cl)cc1` (stereo not drawn) reads 106%; that for `COc1ccc(C2CC(c3cccs3)=NN2c2ccc(S(=O)(=O)NC(=O)NCc3cccc(OC)c3)cc2)cc1` (stereo not drawn), 103%; that for `CCOC(=O)C1=C(CSC(=S)N(C2CCCCC2)C2CCCCC2)N(C)C(=O)NC1c1ccccc1` (stereo not drawn), 64%. On to `COc1cccc2nc(Nc3ccc(NC(=O)c4ccc5ncccc5c4)cc3)ccc12`, for which the growth was 86%. Still for that read-out and setting: the result for `Cc1cc(NC(=O)COC(=O)c2sc3cc(F)ccc3c2Cl)no1` reads 107%.

As for `CC/C=C\C[C@H](O)C/C=C1/C(=O)C(Cl)=C[C@@H]1C/C=C\CCCC(=O)O`, the growth was 57.1%. On the same count and under the same terms, the result for `O=Nc1c(-c2c(O)[nH]c3ccc([N+](=O)[O-])cc23)[nH]c2ccc(O)cc12` reads 42%; that for `O=C(Nc1ccc(F)cc1)c1cc([N+](=O)[O-])ccc1O`, 72.9%.

Regarding `Cc1ccc(S(=O)(=O)OCC(=O)Nc2ccc(C(=O)O)c(O)c2)cc1`, the growth is 88%.

Consider `Cc1cc(C)c(NC(=O)c2sc3nc4c(cc3c2N)CN(Cc2ccccc2)CC4)c(C)c1`, for which the growth was 18.5%.

As to `COc1ccc(-c2nnc(COc3ccc(NS(=O)(=O)c4ccc(OC)cc4)cc3F)o2)cc1`, the growth was 55.3%.

For the compound `Cc1ccc2nc(-c3c(CCCO)noc3N)[nH]c(=O)c2c1`, the growth is 123%. Consider `O=[N+]([O-])c1ccc(S(=O)(=O)N2CCN(c3ccnc4cc(Cl)ccc34)CC2)c([N+](=O)[O-])c1`, for which the growth was 95.5%. Consider `CCN(Cc1ccc(CN(CC)C(=O)C(Cl)(Cl)Cl)cc1)C(=O)C(Cl)(Cl)Cl`, for which the growth is 86.6%. The same measure, in the same setting: with `COc1ccc(Cn2cc(COc3cc(/C=C/C(=O)c4cc(OC)c(OC)c(OC)c4)ccc3OC)nn2)cc1` the figure was 46.2%; with `N#CC1=C(N)n2nc(-c3ccncc3)nc2NC1c1cccc2ccccc12` (stereo not drawn), 91.9%. Same read-out and setting: the result for `COc1ccc(/C=C/C(=O)c2ccc(B(O)O)cc2)cc1O` reads 92.3%. Take `Nc1nc(-c2ccccc2)cs1`: the growth is 110%. As to `NS(=O)(=O)c1ccc(NCC(=O)Nc2ccc(-c3nc4ccccc4s3)cc2)cc1`, the growth is 94%. The same measure, in the same setting: with `COc1cc(Br)c(OC)cc1Br` the figure was 95.3%. As for `COc1cc(NS(C)(=O)=O)ccc1Nc1c2ccc([N+](=O)[O-])cc2nc2c(C)cccc12`, the growth is 58.6%. Still for that read-out and setting: the result for `O=C(Nc1ccc(I)cc1)c1cccc([N+](=O)[O-])c1O` reads 9.57% (active).
